Test results taken from PubChem BioAssay AID485317 (Broad Institute, 2010).
The whole screen tested about 290,000 compounds, of which about 11,000 (3.8%) were called active. The sample holds actives, similar compounds and a random draw of the others, so the mix is not that of the screen.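 The calls were made as follows: active = mean replicate inhibition above about 79%, with every replicate also reaching it (limit read from the data); inconclusive = only one of the two criteria met; inactive = mean below limit and not every replicate reaching it.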

target: FAD-linked sulfhydryl oxidase ALR (Homo sapiens) (UniProt P55789); assay: inhibitors of human ALR sulfhydryl oxidase, primary screen, biochemical, H2O2 detection, HRP-luminol luminescence, single point (AID 485317); conditions: purified ALR, DTT oxidation, active compounds read high, concentration not given here
Sequence (P55789 whole entry, looked up): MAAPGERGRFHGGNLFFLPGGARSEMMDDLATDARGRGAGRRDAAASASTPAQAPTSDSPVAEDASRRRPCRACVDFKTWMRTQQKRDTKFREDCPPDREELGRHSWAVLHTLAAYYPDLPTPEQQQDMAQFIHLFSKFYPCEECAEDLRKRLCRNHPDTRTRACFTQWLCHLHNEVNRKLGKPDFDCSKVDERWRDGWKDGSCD

Row | SMILES | inhibition
1 | O=C(CSc1nnnn1-c1ccc2c(c1)CCC2)Nc1ccc2c(c1)OCCO2 | -26.1% (inactive)
2 | COc1cc(SC#N)ccc1N=Cc1c(C)[nH]n(-c2ccc(C)cc2)c1=O | 99.6% (active)
3 | CC1(C)O[C@H]2CC(=O)OCC23[C@H]2CC[C@@]4(C)[C@H](c5ccoc5)OC(=O)[C@H]5O[C@]54[C@]2(C)C(=O)C[C@@H]13 (stereo partly specified) | -10.7% (inactive)
4 | CCc1cccc(NC(=O)COC(=O)C2CCN(c3ccc(C(F)(F)F)cn3)CC2)c1 | -1.14% (inactive)
5 | COc1ccc(NCCc2ccccn2)cc1 | 99.8% (active)
6 | COc1cc(C(=O)NCc2nnc(SCC(=O)Nc3nc4ccc(C)cc4s3)o2)cc(OC)c1OC | 96.6% (active)
7 | Cc1ccc(C)c(OCC(=O)NNC(=O)C2CCC2)c1 | -3.99% (inactive)
8 | CCOC(=O)N1CCN(C(=O)c2ccccc2SCC(=O)NCC2CCCCC2)CC1 | -0.603% (inactive)
9 | N#Cc1ccc(OCC(=O)NC(=O)NC2CCS(=O)(=O)C2)cc1 (stereo unspecified) | -0.0725% (inactive)
10 | CCCCn1c(N)c(N(CC(C)C)C(=O)CSc2ccc([N+](=O)[O-])cc2)c(=O)[nH]c1=O | -3.66% (inactive)
11 | COc1cc2ccccc2cc1C(=O)Nc1ccc(N2CCOCC2)cc1 | -0.59% (inactive)
12 | COc1ccccc1C(=O)COC(=O)COc1ccc(C#N)cc1 | 10.4% (inactive)
13 | CC(NC(=O)COC(=O)Cn1cc(C(F)(F)F)ccc1=O)c1ccccc1 (stereo unspecified) | -3.5% (inactive)
14 | COC(=O)c1ccc2c(=O)n(CCN3CCOCC3)c(SCC(=O)Nc3cccc(OC)c3)nc2c1 | 99.1% (active)
15 | Cc1ccc(-c2nn(-c3ccccc3)cc2CN(Cc2ccccc2)C(=O)CCC(=O)O)o1 | 97.6% (active)
16 | O=C(NCc1ccccc1)c1onc(CSc2ccncc2)c1C(=O)NCc1ccccc1 | -5.05% (inactive)
17 | COc1ccc(C(=O)NC(=S)NNC(=O)c2c(-c3ccccc3)noc2C)cc1 | 99.2% (active)
18 | c1ccc2c(CCN3CCNC[C@H]3Cc3cccc4ccccc34)cccc2c1 | -14.6% (inactive)
19 | CN=c1scc(-c2cc(OC)ccc2OC)n1/N=C/c1c(C)[nH]c2ccccc12 | 15.7% (inactive)
20 | CN(C)CCCN(C(=O)c1ccc(S(=O)(=O)N2CCCCCC2)cc1)c1nc2cc3c(cc2s1)OCCO3 | -4.06% (inactive)
21 | C=CCn1c(SCc2ccc(C(=O)NCCO)cc2)nc2ccccc2c1=O | 98.7% (active)
22 | Cc1ccc(S(=O)(=O)N(C)C)cc1NC(=O)COC(=O)/C=C/c1cccs1 | -0.0664% (inactive)
23 | Cc1ccc(C(=O)OCC(=O)NCc2cc(C)c(O)c(C)c2)cc1S(=O)(=O)N1CCCCC1 | 14.9% (inactive)

Row | SMILES | inhibition
24 | CC(=O)Nc1ccc(NC(=O)C(NS(=O)(=O)c2ccc3c(c2)OCCO3)C(C)C)cc1 (stereo unspecified) | 1.95% (inactive)
25 | CN(Cc1ccccc1)C(=O)COC(=O)/C=C/c1ccc2c(c1)OCO2 | 0.927% (inactive)
26 | OCC(O)CN(c1ccccc1)c1ccccc1 (stereo unspecified) | 99% (active)
27 | Cc1nc(SCC(=O)NC2CCCCC2C)c(C#N)c(C)c1C (stereo unspecified) | -0.312% (inactive)
28 | CCCCCCCN=C(C)c1ccccc1O | -17.6% (inactive)
29 | CN(NS(=O)(=O)c1cccs1)c1ncc(C(F)(F)F)cc1Cl | -1.63% (inactive)
30 | CSc1nsc(NC(=O)Nc2ccccc2)n1 | 4.37% (inactive)
31 | CCCNC(=O)c1ccc(N2CCC3(CC2)CC(c2cccc(Br)c2)=NO3)c(NC(=O)c2ccco2)c1 | 6.36% (inactive)
32 | CN(CC(=O)Nc1ccc(F)c(F)c1F)C(=O)Cn1cnc2c1c(=O)n(C)c(=O)n2C | -6.05% (inactive)
33 | CNS(=O)(=O)c1cccc(C(=O)OCCCC(=O)c2ccccc2)c1 | 1.28% (inactive)
34 | C=CCOc1ccc(/C=C/C(=O)OCC(=O)NC(C)c2ccc(F)cc2)cc1 (stereo unspecified) | -7.12% (inactive)
35 | COC(=O)c1nc(NC(=O)c2ccc(Cl)cc2)n[nH]1 | -3.46% (inactive)
36 | COc1ccc(-c2cn[nH]c2-c2ccc(OC)cc2)cc1 | 0.7% (inactive)
37 | CNS(=O)(=O)c1cnccc1N1CCN(c2cccc(C)c2)CC1 | 98.6% (active)
38 | CCn1nc(C(=O)NNS(=O)(=O)c2cc(/C=C/C(=O)O)cc(OC)c2OC)c2ccccc2c1=O | 4% (inactive)
39 | CCNC(=S)N1CCN(S(=O)(=O)c2ccc(Cl)s2)CC1 | -2.01% (inactive)
40 | CC(=O)Nc1ccc(NC(=O)CCN2C(=O)C3CC=CCC3C2=O)cc1 (stereo unspecified) | -1.74% (inactive)
41 | O=C(CCNC(=O)c1ccccc1)NN=Cc1ccc(Br)o1 | -2.22% (inactive)
42 | O=C(C1CCC1)N1CCN(S(=O)(=O)c2ccc([N+](=O)[O-])cc2)CC1 | -24.2% (inactive)
43 | O=C(O)c1ccccc1C(=O)Nc1nc(-c2ccccc2)cs1 | -5.73% (inactive)
44 | COc1ccc2nc3n(c(=O)c2c1)-c1ccc(Cl)cc1C(=O)NC3Cc1ccccc1 (stereo unspecified) | -0.323% (inactive)
45 | O=C(NCc1ccccc1CN1CCCC1)C1CCN(S(=O)(=O)c2ccc(Cl)cc2)CC1 | 2.81% (inactive)
46 | COc1cc(OC)cc(C(=O)N[C@H](C(=O)NNC(=O)c2ccc(Br)cc2)C(C)C)c1 | -9.81% (inactive)

Row | SMILES | inhibition
47 | Oc1c(C(c2ccco2)N2CCC3(CC2)OCCO3)sc2ncnn12 (stereo unspecified) | -33.4% (inactive)
48 | COc1cc(OC)cc(C(=O)NCC(=O)OCC(=O)NC(C)CCc2ccccc2)c1 (stereo unspecified) | -4.51% (inactive)
49 | OC(CN1C2=NCCCN2c2ccccc21)c1ccc(Br)cc1 (stereo unspecified) | 9.53% (inactive)
50 | COc1cc(OC)cc(-c2c(C#Cc3ccsc3)c3cc(-c4ccc(OC)cc4F)ccc3n2C)c1 | -17.2% (inactive)
51 | O=C(CCl)NNc1nc(-c2ccccc2)c2cc(Cl)ccc2n1 | 58.6% (inactive)
52 | COc1ccc(-c2ccc(CCC(=O)O)n2-c2ccc(O)cc2)cc1 | 95.3% (active)
53 | O=C(CSc1nccn1-c1cccc(F)c1)NC1CCCC1 | -4.77% (inactive)
54 | CC1CN(C(=O)COC(=O)c2cccc(NS(=O)(=O)c3ccccc3)c2)CC(C)O1 (stereo unspecified) | 2.21% (inactive)
55 | OCC[C@H]1C[C@@H](O)[C@H](O)[C@@]2(OCCc3ccccc32)O1 | -5.81% (inactive)
56 | CCOc1ccc(NC(=O)CN2CCN(CC(=O)Nc3ccc(OC)cc3)CC2)cc1 | -10.2% (inactive)
57 | CCOc1cc2[nH]c(=S)n(Cc3ccc(C(=O)N4CCN(C)CC4)cc3)c(=O)c2cc1OCC | -0.332% (inactive)
58 | CC(NCC(=O)Nc1ccccc1C(=O)NC1CC1)c1ccccc1Cl (stereo unspecified) | -6.65% (inactive)
59 | N#Cc1ccc(CN2CCN(CC(=O)Nc3ccccc3C(=O)NC3CC3)CC2)cc1 | -2.66% (inactive)
60 | Cc1ccc(N2C(=O)C(Cc3ccccc3)NC2=S)cc1 (stereo unspecified) | 25.5% (inactive)
61 | N#Cc1ccsc1NC(=O)CN1CCCCC1 | 3.1% (inactive)
62 | Cc1cccc(C(=O)N[C@H](C(=O)NCc2cccs2)C(C)C)c1 | 0.403% (inactive)
63 | C=CC[C@H](CC(=O)N(CCO)Cc1ccccc1)C(=O)N[C@@H](COC(=O)[C@@H](CC=C)Cc1ccc(F)cc1)Cc1ccccc1 | -4.83% (inactive)
64 | COc1cc(/C=N/NC(=S)Nc2cccnc2)cc(OC)c1O | 95% (active)
65 | O=C(Nc1ccc2c(c1)OCO2)C1CC1(Cl)Cl (stereo unspecified) | -6.35% (inactive)
66 | CCCc1cc(-c2n[nH]c(=S)n2CC)c2ccccc2n1 | -9.51% (inactive)
67 | COc1ccc(CNC(=O)COC(=O)CCS(=O)(=O)c2ccc(C)cc2)cc1OC | 2.97% (inactive)
68 | COc1ccc(CCNC(=O)C(=O)NCC2CCCN2S(=O)(=O)c2cccs2)cc1OC (stereo unspecified) | -2.42% (inactive)
69 | COC(OC)c1ccnc(SCc2ccccc2Cl)n1 | -8.94% (inactive)

Row | SMILES | inhibition
70 | CCn1c(COc2ccccc2)nnc1SCC(=O)Nc1ccc2c(c1)OCCO2 | -3.91% (inactive)
71 | O=C(c1ccc(S(=O)(=O)NCc2ccco2)cc1)N1CCN(c2ccccc2)CC1 | 33.8% (inactive)
72 | COc1cc(NC(=O)c2[nH]cnc2C(N)=O)cc(C(=O)Nc2cccc(C(F)(F)F)c2)c1 | -4.54% (inactive)
73 | Cc1ccccc1-c1n[nH]c(=S)n1C | 93.4% (active)
74 | COc1cccc(NCCC(=O)c2cccc([N+](=O)[O-])c2)c1 | 97.4% (active)
75 | CCCc1cc(=O)[nH]c(SCC(=O)c2cc(C)n(CCC)c2C)n1 | 96% (active)
76 | CCCCN(CC)CCCNC(=O)c1ccc(CSc2nc3ccncc3[nH]2)cc1 | 98.4% (active)
77 | CCN(CC(=O)Nc1ccc(OC)cc1)C(=O)c1ccc(=O)n(Cc2ccccc2)n1 | 0.415% (inactive)
78 | CN(c1ccccc1)S(=O)(=O)c1cc(C(=O)Nc2nc3ccccc3[nH]2)ccc1Cl | 94.8% (active)
79 | COc1ccc(NC(=O)CSc2nnc(-c3cccs3)n2Cc2ccco2)cc1OC | -13.2% (inactive)
80 | O=C(CSc1nc(O)c(Cc2ccccc2)c(=O)[nH]1)Nc1nc2c(s1)CCCC2 | 99.1% (active)
81 | COc1ccccc1C1=CC(=O)C[C@H](c2ccc(F)cc2)C1 | -1.43% (inactive)
82 | COc1ccc(C(=O)NCC2CCCCC2)cc1S(=O)(=O)N1CCCC1 | -2.78% (inactive)
83 | COc1cc(/C=C2/C(=O)NN(c3cccc(Cl)c3)C2=O)cc(Br)c1O | 98.2% (active)
84 | CC(=O)Nc1cccc(C(=O)OCC(=O)NCc2cc(C)c(O)c(C)c2)c1 | 25.7% (inactive)
85 | O=C(COC(=O)c1ccco1)Nc1ccc(Cl)cn1 | -2.69% (inactive)
86 | NC(=O)C1CCN(C(=O)c2ccc3c(=O)n(Cc4cccc(Br)c4)c(=S)[nH]c3c2)CC1 | 1.47% (inactive)
87 | Cc1cc(C(=O)CCC(=O)NNC(=O)c2ccccc2O)c(C)s1 | 8.1% (inactive)
88 | Cc1nc2ccccc2nc1N/N=C/c1ccc(O)cc1O | 95.7% (active)
89 | O=C(CN1CCN(c2cccc(Cl)c2)CC1)Nc1ccc(S(=O)(=O)N2CCOCC2)cc1 | -14.5% (inactive)
90 | Cn1c(CC(=O)Nc2ccccc2)nnc1SCC(=O)c1ccccc1 | -3.26% (inactive)
91 | Cc1ccc(S(=O)(=O)N2CCN(C)CC2)cc1 | -6.86% (inactive)
